Data reported in PubChem BioAssay AID602143 (Vanderbilt Specialized Chemistry Center, 2011).
Where “and” joins values, the source holds several entries; their conditions need not be identical. Identical values can stand only once. Calls of active or inactive are those of the source. Cut-off read from the data, not from the text of the source: active = remaining activity below about 50%; inactive = the rest.

The compounds below were run against Phospholipase D2 (Homo sapiens) (UniProt O14939) (assay: PLD2 inhibitors in cells, cell-based, HEK293, single concentration (AID 602143;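 note: tested at 200 nM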)). Details: HEK293 cellular PLD2 activity, percent of control; hits give low values.
Sequence of Phospholipase D2 (Homo sapiens) (O14939 whole entry, looked up): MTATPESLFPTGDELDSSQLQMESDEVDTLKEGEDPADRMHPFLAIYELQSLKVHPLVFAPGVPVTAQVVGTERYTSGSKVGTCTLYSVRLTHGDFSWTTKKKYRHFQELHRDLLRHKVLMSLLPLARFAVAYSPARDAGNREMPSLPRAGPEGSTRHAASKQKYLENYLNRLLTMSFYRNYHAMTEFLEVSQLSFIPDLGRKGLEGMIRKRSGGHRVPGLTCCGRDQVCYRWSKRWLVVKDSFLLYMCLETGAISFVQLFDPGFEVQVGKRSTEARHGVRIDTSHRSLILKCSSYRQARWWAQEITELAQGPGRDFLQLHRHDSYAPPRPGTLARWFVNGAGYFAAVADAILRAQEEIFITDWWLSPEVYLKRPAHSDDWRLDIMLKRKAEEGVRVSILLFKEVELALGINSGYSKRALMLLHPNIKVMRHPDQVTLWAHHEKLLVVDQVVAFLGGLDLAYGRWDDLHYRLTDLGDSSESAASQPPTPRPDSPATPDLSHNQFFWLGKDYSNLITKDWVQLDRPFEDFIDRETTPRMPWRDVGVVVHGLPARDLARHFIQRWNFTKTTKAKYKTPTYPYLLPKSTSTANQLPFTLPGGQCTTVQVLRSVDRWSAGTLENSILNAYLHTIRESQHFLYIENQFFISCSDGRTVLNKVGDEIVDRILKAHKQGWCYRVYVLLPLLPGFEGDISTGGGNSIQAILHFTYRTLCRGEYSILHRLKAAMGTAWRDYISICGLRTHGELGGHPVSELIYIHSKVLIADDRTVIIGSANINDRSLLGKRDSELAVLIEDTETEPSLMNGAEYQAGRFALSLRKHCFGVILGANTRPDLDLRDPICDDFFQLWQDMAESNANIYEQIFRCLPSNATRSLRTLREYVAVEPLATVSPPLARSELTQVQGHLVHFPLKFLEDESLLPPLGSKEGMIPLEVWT
Sequence of Phospholipase D2 (Homo sapiens) (O14939 whole entry, looked up): as above

| Structure (SMILES) | remaining activity |
| --- | --- |
| C[C@H](CN1CCC2(CC1)C(=O)NCN2c1ccccc1)NC(=O)c1cc2cc(F)ccc2[nH]1 | 0% (active) |
| O=C(NCCN1CCC2(CC1)C(=O)NCN2c1cccc(F)c1)C1CCCCC1 | 91% (inactive) |
| O=C(NCCN1CCC2(CC1)C(=O)NCN2c1cccc(Cl)c1)c1cc2cc(F)ccc2[nH]1 | 40.2% (active) |
| O=C(C#Cc1ccccc1)NCCN1CCC2(CC1)C(=O)NCN2c1ccccc1 | 47.9% (active) |
| O=C(C1CC1c1ccccc1)N1CC(N2CCC3(CC2)C(=O)NCN3c2ccccc2)C1 (stereo not given) | 82.9% (inactive) |
| O=C(NCCN1CCC2(CC1)C(=O)NCN2c1cccc(F)c1)c1ccc2c(c1)C(=O)OC2=O | 66.5% (inactive) |
| O=C1NCN(c2ccccc2)C12CCN(CCN1CCCC1)CC2 | 84.9% (inactive) |
| O=C(NCCN1CCC2(CC1)C(=O)NCN2c1cccc(Cl)c1)c1ccc(F)cc1 | 65.4% (inactive) |
| O=C(NCCN1CCC2(CC1)C(=O)NCN2c1ccc(F)c(F)c1)c1ccc(Cl)cc1 | 55.3% (inactive) |
| O=C(c1cccc(F)c1)N(CCN1CCC2(CC1)C(=O)NCN2c1cccc(F)c1)C(=O)c1cccc(F)c1 | 71.6% (inactive) |
| O=C(NCCN1CCC2(CC1)C(=O)NCN2c1ccc(Cl)cc1)c1ccc2ccccc2c1 | 54.4% (inactive) |
| NC1(CN2CCC3(CC2)C(=O)NCN3c2ccccc2)CCCC1 (tested in a mixture with another compound) | 74.2% (inactive) |
| O=C(CCN1CCC2(CC1)C(=O)NCN2c1ccccc1)Nc1ccc(F)cc1 | 119% (inactive) |
| O=C(NCCCN1CCC2(CC1)C(=O)NCN2c1ccccc1)c1cnc2ccccc2c1 | 96.4% (inactive) |
| O=C(NCCN1CCC2(CC1)C(=O)NCN2c1cccc(F)c1)c1ccc(Cl)cc1Cl | 92.4% (inactive) |
| CC(C)[C@@H](CN1CCC2(CC1)C(=O)NCN2c1ccccc1)NC(=O)c1cnc2ccccc2c1 | 59.3% (inactive) |
| O=C(NCCN1CCC2(CC1)C(=O)Oc1ccccc12)c1cnc2ccccc2c1 | 57.4% (inactive) |
| CC(C)[C@@H](CN1CCC2(CC1)C(=O)NCN2c1ccccc1)NC(=O)c1cc2cc(F)ccc2[nH]1 | 57.1% (inactive) |

| Structure (SMILES) | remaining activity |
| --- | --- |
| O=C(NCCN1CCC2(CC1)C(=O)NCN2c1ccc(Br)cc1)c1ccc2ccccc2c1 | 52% (inactive) |
| COc1ccc(CC(=O)NCCN2CCC3(CC2)C(=O)NCN3c2cccc(F)c2)cc1OC | 102% (inactive) and 91.9% (inactive) |
| O=C(NCCN1CCC2(CC1)C(=O)NCN2c1ccccc1)c1cnco1 | 80.4% (inactive) |
| O=C(NCCN1CCC2(CC1)C(=O)NCN2c1ccc(F)cc1)c1ccc2cc(F)ccc2c1 | 61.1% (inactive) |
| O=C(CCCl)NCCN1CCC2(CC1)C(=O)NCN2c1cccc(F)c1 | 87.1% (inactive) |
| O=C(NCCN1CCC2(CC1)C(=O)NCN2c1cccc(Br)c1)c1ccc2ccccc2c1 | 47.8% (active) |
| O=C(c1cnc2ccccc2c1)N1CCCC1CN1CCC(n2c(=O)[nH]c3ccccc32)CC1 (stereo not given) | 54.2% (inactive) |
| O=C(c1cnc2ccccc2c1)N1CC(N2CCC(n3c(=O)[nH]c4ccccc43)CC2)C1 | 77.3% (inactive) |
| Nc1ccc(C(=O)NCCN2CCC3(CC2)C(=O)NCN3c2ccccc2)cc1OC(F)(F)F | 97.3% (inactive) |
| CC(C)[C@@H](CN1CCC2(CC1)C(=O)NCN2c1ccccc1)NC(=O)c1ccc(Cl)cc1 | 59.4% (inactive) |
| O=C(NCCN1CCC2(CC1)C(=O)NCN2c1ccc(Cl)cc1)c1cc2cc(F)ccc2[nH]1 | 57% (inactive) |
| CCCCCC(=O)N(CCN1CCC2(CC1)C(=O)NCN2c1cccc(F)c1)C(=O)CCCCC | 73.1% (inactive) |
| O=C(NCCN1CCC2(CC1)C(=O)NCN2c1ccccc1)c1cscn1 | 76.2% (inactive) |
| O=C(NCCN1CCC2(CC1)C(=O)NCN2c1ccccc1)c1ccc2c(c1)OCO2 | 90% (inactive) |
| O=C(NCCN1CCC2(CC1)C(=O)NCN2c1ccccc1)c1cnc2ccccc2c1 | 56.6% (inactive) |
| C[C@@H](CN1CCC2(CC1)C(=O)NCN2c1ccc(F)c(F)c1)NC(=O)c1ccc(Cl)cc1 | 14.9% (active) |
| O=C(NCCN1CCC2(CC1)C(=O)NCN2c1ccc(Cl)cc1)c1ccc(F)cc1 | 58.4% (inactive) |
